Compounds with a hit are over-represented: about 3% of the library has one in this group of screens.
TrxR1 inh – inhibitors of rat thioredoxin reductase 1 | O89049 | recombinant rTrxR1, NADPH fluorescence consumption, selenite substrate | Potency, µM (titrated, usually from 114 µM), most hits filed as inhibitors | 390,000 tested, 1% active | AID 588453; note: nearly all actives have a fitted effect of over 65% in size
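Rat TrxR1 (90 nM in the dispensed reagent) was pre-reduced with 400 uM NADPH for 5 min at room temperature, then incubated with compound for 15 min. After 400 uM selenite was added, NADPH fluorescence (Ex 340/Em 450 nm) was followed for 8 min.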
Nrf2 activator – activators of Nrf2 (ARE) signaling; AREc32 ARE-luciferase reporter (MCF7-derived line), luminescence, 24 h; Potency, µM (top dose mostly 46.1 µM), hits mostly activators; 410,000 tested, 0.31% active; note: nearly all actives have a fitted effect of over 65% in size
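Luciferase luminescence (Steady-Glo, 30 min at room temperature) served as the read-out of ARE activation in AREc32 cells treated with compounds for 24 hr at 37 deg C.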
GALK inh – blocks human galactokinase activity; P51570; Purified GALK, Kinase-Glo residual ATP luminescence; AID 1868; Potency, µM (top dose mostly 57.5 µM), actives largely listed as inhibitors; 270,000 tested, 0.007% active
Target sequence (P51570 whole entry, looked up): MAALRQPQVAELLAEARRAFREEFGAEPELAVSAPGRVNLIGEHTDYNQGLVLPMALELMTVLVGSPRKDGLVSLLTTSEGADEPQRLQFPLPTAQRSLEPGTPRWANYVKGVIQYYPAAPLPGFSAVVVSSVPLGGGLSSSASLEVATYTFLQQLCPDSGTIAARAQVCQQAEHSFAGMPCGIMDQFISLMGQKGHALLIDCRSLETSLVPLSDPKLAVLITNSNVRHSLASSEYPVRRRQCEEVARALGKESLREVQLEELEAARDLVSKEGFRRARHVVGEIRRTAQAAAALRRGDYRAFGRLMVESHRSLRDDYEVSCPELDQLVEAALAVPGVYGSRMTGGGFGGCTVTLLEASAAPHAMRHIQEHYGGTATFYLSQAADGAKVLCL
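The enzyme phosphorylates galactose (100 uM) using ATP (35 uM); inhibition is detected as higher residual ATP, quantified by bioluminescence after 1 h reaction at room temperature, pH 8.0.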
TrxR1 substrate – rat thioredoxin reductase 1 substrate activity. 390,000 tested, 0.01% active. purified TrxR1 substrate turnover, NADPH consumption readout. O89049. Potency, µM (series often up to 114 µM); note: nearly all actives have a fitted effect of over 50% in size
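Rat TrxR1, dispensed at 90 nM, was prereduced with 400 uM NADPH (final) for 5 min at ~22 deg C, then incubated with compound 15 min before 400 uM selenite. A first-read NADPH fluorescence drop versus no-compound background flagged substrates.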
A549 tox – counter-screen for Nrf2 inhibitors: cytotoxicity in A549 cells; A549 ARE-Fluc cells, CellTiter-Fluor viability, 18-24 h; Potency, µM (doses to about 46 µM), actives largely listed as inhibitors; 390,000 tested, 0.16% active
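A549 ARE_Fluc cells in 5% FBS OPTI-MEM were exposed to compounds in concentration-response for 18-24 h at 37 deg C. Viability was read by CellTiter-Fluor fluorescence (Ex 405/Em 525) after 30 min, before the luciferase read.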
Nrf2 inh – inhibitors of Nrf2 signaling; Potency, µM (titrated, usually from 46 µM), most hits filed as inhibitors; A549 ARE-Fluc reporter, luciferase luminescence, 18-24 h; 360,000 tested, 2.1% active; note: nearly all actives have a fitted effect of over 60% in size
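Nrf2 function is reported as luminescence of an ARE-controlled luciferase in A549 cells. Compounds were tested at several concentrations, and a CellTiter-Fluor read on the same wells flagged cytotoxicity.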
A number is an active result; - = inactive; ? = inconclusive; . = no result shown; [ ] = remark or other dose. Calls come from the whole dose curve; as a rule, active = well fitted curve in the direction sought with a large enough effect; inconclusive = small, poorly fitted or top-dose-only effect, or another doubt; inactive = no such curve, though single readings can be large; an effect the other way counts as inactive or inconclusive.

SMILES	TrxR1 inh	Nrf2 activator	GALK inh	TrxR1 substrate	A549 tox	Nrf2 inh
Cc1ccc(C(=O)Nc2ccc(Br)cc2)cc1S(=O)(=O)NCc1ccccc1	-	-	.	-	?	?
CCOc1ccc(-n2nc3ccc(NC(=O)COc4ccccc4C)cc3n2)cc1	-	-	.	-	-	-
COc1cccc(C2c3c(ncn(-c4ccccc4Cl)c3=N)Oc3ccc4ccccc4c32)c1 (stereo not given)	.	.	.	.	-	-
O=C1C(Cl)=C(NC(=O)c2ccccc2)C(=O)C(Cl)=C1NC(=O)c1ccccc1	0.32µM	-	-	-	?	?
O=C(CCn1nc(-c2ccccc2)c2ccccc2c1=O)Nc1ccccc1	-	-	.	-	-	-
COCCn1c(SCC(=O)Nc2cc(Cl)ccc2OC)nc2c([nH]c3ccccc32)c1=O	-	-	.	-	-	.
Fc1ccccc1-c1ccc(-c2nc3ccc(Cl)cn3c2Nc2ccc(Cl)cc2)o1	25.1µM	.	.	-	-	?
CCc1nc(Nc2ccc(OC)c(OC)c2)c2nnn(Cc3ccccc3Cl)c2n1	-	-	-	-	?	10µM
Cc1ccc(F)cc1NC(=O)/C=C/c1ccc(S(=O)(=O)N2CCOCC2)cc1	-	-	.	-	-	16.4µM
CS(=O)(=O)Nc1ccc(C2=NN(C(=O)c3ccccc3)C(c3cccs3)C2)cc1 (stereo not given)	-	-	-	-	-	?
CCNC(=O)NC1(C(=O)N2CCC(Cc3ccccc3)CC2)CCCCC1	-	-	-	-	-	-
Cc1cc(Nc2ccccc2)n(-c2nc3ccccc3[nH]2)n1	-	-	-	-	-	16µM
O=C(NCCOCCNC(=O)OCc1ccccc1)OCc1ccccc1	-	-	-	-	-	-
CC(C)N(C(=O)CSc1nc2ccccc2n1-c1ccccc1)C(C)C	-	-	-	-	-	-
Cc1ccc(Sc2cc(NCCCO)c([N+](=O)[O-])c3nonc23)cc1	13µM	-	-	-	-	-
O=C(NCCCc1nc2ccccc2n1Cc1ccc(Cl)cc1)C1CCCCC1	-	-	.	-	?	?
O=C(C(Cl)c1ccccc1)N1CCCC1 (stereo not given)	20µM	?	-	-	-	-
Clc1cccc(CSc2nncn3c2cc2sccc23)c1	-	-	.	-	-	?
Cc1cc2c(s1)c1cnn(Cc3ccc(Cl)cc3)c(=O)c1n2C	.	.	.	.	-	-
O=C(Nc1cccc(C(=O)OCc2cc(=O)n3c4c(sc3n2)CCCC4)c1)c1ccc(Cl)cc1	-	-	.	-	-	.
CC(C)Oc1cccc(C(=O)NC(=S)Nc2cccnc2)c1	22µM	-	-	-	-	-
Nc1c(S(=O)(=O)c2cccs2)c2nc3ccccc3nc2n1/N=C/c1cccc(O)c1	-	-	-	-	?	26µM
COc1cccc(CN(C(=O)/C=C/c2ccco2)C2CCS(=O)(=O)C2)c1 (stereo not given)	12.6µM	-	-	-	-	-
Cc1ccc(S(=O)(=O)N(C)C)cc1NC(=O)c1cncc(Br)c1	-	-	-	-	-	12µM
COc1ccc(Cl)cc1S(=O)(=O)N1CCN(C(=O)c2cc(-c3ccc(Br)cc3)n[nH]2)CC1	-	-	.	-	?	?
SMILES	TrxR1 inh	Nrf2 activator	GALK inh	TrxR1 substrate	A549 tox	Nrf2 inh
O=C(Nc1ccccc1O)c1ccc(C(=O)c2ccccc2)o1	-	12.6µM	-	-	-	-
CC1CCC2(CC1)NC(=O)N(CC(=O)N1CC(C)CC(C)C1)C2=O (stereo not given)	-	-	.	-	-	-
CC1(C)CC(=O)C=C(NC2=CC3OC(c4ccccc4)OCC3OC2=O)C1 (stereo not given)	16µM	-	.	-	?	16µM
COc1ccc(C(=O)O/N=C/c2c(C(F)(F)F)nn(C)c2SCc2ccccc2Cl)cc1	-	-	-	-	?	?
O=C(NCc1ccco1)/C(=C/c1ccco1)NC(=O)c1ccc(Br)o1	50µM	-	-	-	-	-
Cc1ccccc1C(=O)N1CCCC(CCC(=O)N2CCN(c3ccccn3)CC2)C1 (stereo not given)	-	-	-	-	-	23µM
N#C/C(=C/c1ccc(N2CCCCCC2)o1)c1ccc(Cl)cc1	8.9µM	11µM	-	-	?	-
COc1ccc(NS(=O)(=O)c2ccc(NC(C)=O)cc2)c(OC)c1	-	-	-	-	-	-
CCOc1ccccc1NC(=O)CSc1nc2c(sc3ccccc32)c(=O)n1CCCC(=O)NC1CCCC1	-	-	.	-	-	-
O=C(Nc1ccc(-c2nc3ncccc3o2)cc1)c1ccc(Br)o1	-	-	-	-	-	?
CCOC(=O)c1c(S(=O)(=O)NCC(=O)Nc2ccc(C)c(Cl)c2)c(C)n(C)c1C	-	-	.	-	-	.
Cn1cnc([N+](=O)[O-])c1Oc1ccccc1	45µM	-[9.22 µM]	-	-	-	-
CC1CCC(NC(=O)c2ccc3c(c2)N(Cc2ccccc2F)C(=O)c2ccccc2S3=O)CC1 (stereo not given)	-	-	.	-	-	-
CCC(CC)C(=O)Nc1ccc(-c2cn3cccnc3n2)cc1	79.4µM	-	-	-	-	?
CCOC(=O)c1ccccc1NC(=O)N(C(C)C)C1CCN(C(C)=O)CC1	-	-	.	-	-	-
CCCCS(=O)(=O)c1oc(-c2cccs2)nc1S(=O)(=O)c1ccc(F)cc1	0.71µM	?	.	-	?	?
COc1cc(-c2nc(Cn3nnc(C(=O)Nc4ccccc4)c3C)c(C)o2)cc(OC)c1OC	-	-	.	-	-	?
C=CC(=O)N1C/C(=C/c2ccc(Cl)cc2)C(=O)/C(=C\c2ccc(Cl)cc2)C1	?	-	.	-	23.1µM	?
CCc1ccc(OCC(=O)Nc2cc3oc4ccccc4c3cc2OC)c(Br)c1	-	-	.	-	-	?
O=C(c1ccc(Cl)cc1Cl)C1(n2cncn2)Oc2ccccc2C1O (stereo not given)	-	-	-	-	-	10.3µM
CSc1nnc(NC(=O)c2nc(S(=O)(=O)Cc3cccc(C)c3)ncc2Cl)s1	?	?	-	-	-	?
CCCCCCCCCC[n+]1cccc(Br)c1	-	.	.	-	.	.
COc1ccc(C(=O)O/N=C(/C)c2cccs2)cc1	-	17.8µM	-	-	-	.
COc1ccc2[nH]c(=O)c(CN(Cc3cccs3)S(=O)(=O)c3c(C)ccc4nsnc34)cc2c1	-	-	-	-	.	9.2µM
O=c1[nH]c(=O)n([C@H]2C[C@@H](O)[C@@H](CO)O2)cc1F	-	.	.	-	.	.
O=C(C=Cc1ccccc1O)c1ccccc1O	-[11.4 µM]	14.1µM	.	-	-	-
Cc1ccccc1-n1nc(C)c2cc(C(=O)N3CCN(S(=O)(=O)c4ccc(Cl)cc4)CC3)sc21	-	-	-	-	-	13µM
